Screening results (PubChem BioAssay)
In the library only some 22% were active in any assay of this set; here they are far more common.
CYP2C9 activ: activators of human CYP2C9 | P11712 | recombinant CYP2C9, luciferin-H conversion, luminescence; active compounds read high; factor 1 = untreated enzyme, 0 = blocked | activation factor at 5 µM | actives 1.4% (n = 96,000) | AID 1024;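 active = activation factor of 2 or more for CYP2C9 at a 5 µM dose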;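 also: 0 = sulfaphenazole-blocked wells and 1 = vehicle-only wells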
CYP2C19 activ: activators of human cytochrome P450 2C19; 96,000 tested, under 10 active; P33261; AID 1025; recombinant CYP2C19, luciferin-H EGE luminescence; active compounds read high; 0 = fully inhibited enzyme, 1 = untreated enzyme; activation factor at 5 µM;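 active = activation factor of at least 2 at 5 µM in the primary screen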;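 also: 0 = wells with 2.5 mM tranylcypromine and 1 = vehicle-only wells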
Target sequence (P33261 whole entry, looked up): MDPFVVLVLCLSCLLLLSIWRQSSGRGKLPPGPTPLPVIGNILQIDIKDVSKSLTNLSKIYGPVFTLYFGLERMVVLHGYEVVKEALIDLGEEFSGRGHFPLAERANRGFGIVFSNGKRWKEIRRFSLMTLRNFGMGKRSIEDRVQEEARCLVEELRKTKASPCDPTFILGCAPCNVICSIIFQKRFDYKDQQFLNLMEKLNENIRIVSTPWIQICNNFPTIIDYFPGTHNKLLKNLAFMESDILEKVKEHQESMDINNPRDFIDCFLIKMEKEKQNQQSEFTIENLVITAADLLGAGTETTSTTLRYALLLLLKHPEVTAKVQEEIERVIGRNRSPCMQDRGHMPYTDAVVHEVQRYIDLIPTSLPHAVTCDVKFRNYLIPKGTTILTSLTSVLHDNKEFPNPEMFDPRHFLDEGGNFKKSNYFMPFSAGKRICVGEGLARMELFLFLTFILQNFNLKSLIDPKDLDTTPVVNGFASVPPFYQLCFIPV
F-actin modifier: modifiers of cytoskeleton assembly; actives 0.18% (n = 91,000); inhibition, % at 2 µM; HUVEC TNFa F-actin phalloidin imaging, high content;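 active = inhibition above the batch mean plus 3 SD and confirmed as a hit by visual image inspection, cut at about 30% in these data, passing the limit was not always enough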
CYP2C9 inhib: human CYP2C9 inhibition. CYP2C9 Supersomes, luciferin-H conversion, luminescence. inhibition, % at 5 µM. AID 777. actives 20% (n = 96,000). P11712;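 active = blocking of liver enzyme CYP2C9 beyond about 50% at 5 µM, limit read from the data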
E-sel TNF inh: blocks E-selectin expression induced by TNF alpha; AID 1246; HUVEC TNFa-induced E-selectin immunofluorescence, high content; actives 0.71% (n = 120,000); inhibition, % at 2 µM;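 active = inhibition above the batch mean plus 3 SD, and confirmed as a hit on visual image review, cut at about 43% in these data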;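 also: 0% = TNF-stimulated DMSO wells and 100% = unstimulated control wells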
CYP2C19 inhib: inhibitors of human CYP2C19 | CYP2C19 Supersomes, luciferin-H EGE luminescence, 30 min | inhibition, % at 5 µM | actives 21% (n = 96,000) | AID 778;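 active = CYP2C19 inhibition above a set limit at 5 µM in the primary screen, cut at about 50% in these data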;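 also: plate controls were negative control wells for no effect and 2.5 mM tranylcypromine positive control for full effect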
The depositor's hits bear a star; . = no result given.

SMILES	CYP2C9 activ	CYP2C19 activ	F-actin modifier	CYP2C9 inhib	E-sel TNF inh	CYP2C19 inhib
COc1ccc2c(c1)[nH]c1c(=O)n(/N=C/c3ccc(OC)c(COc4ccccn4)c3)cnc12	.	.	.	.	-1	.
Cn1c(=O)c2c(nc(N3CCN(Cc4ccccc4)CC3)n2CC(=O)c2ccccc2)n(C)c1=O	.	.	-3	.	13	.
Cc1ccc(-n2nnnc2SCC(=O)N2CC(=O)Nc3ccccc32)cc1	1.5	0.5	-12	-48	-9	52*
Cc1cc(C)n2ncc(C(=O)Nc3ccc4c(c3)OCO4)c2n1	0.3	0.6	-4	74*	-18	37
CN(Cc1ccccc1)C(=O)COC(=O)c1ccc(Cl)c(N)c1	.	.	.	.	-4	.
CC(=O)Nc1ccc(S(=O)(=O)n2nc(-c3ccc(C)cc3)nc2N)cc1	1.1	0.5	22	-5	8	50*
COc1ccccc1-c1c(C)nn2c(N3CCN(Cc4ccccc4)CC3)cc(C)nc12	0.5	0.4	-14	52*	.	57*
Cc1ccccc1C(=O)c1cccn1CC(=O)NCCN1CCN(c2cccc(C)c2C)CC1	0.5	0.2	-9	46	-8	83*
CCn1nnc(-c2ccccc2NC(=O)c2cc(OC)cc(OC)c2)n1	0.8	0.9	-14	19	-38	11
COC(=O)c1cc(-c2c(C)oc3cc(OC)ccc3c2=O)c(C)o1	1	1.1	39	1	-9	-14
CCn1c(CCNC(=O)c2ccc(Cl)c(Cl)c2)nnc1SCCOc1ccc(OC)cc1	0.8	0.9	-12	22	-59	13
Cc1ccc(CNc2nc3ccccc3s2)s1	0.6	0.5	7	44	-40	51*
COc1cc(C2C(C(=O)c3ccco3)=C(O)C(=O)N2c2cc(C)on2)cc(Br)c1O (stereo not given)	0.4	1	2	60*	.	0
COc1ccc(C(=O)NCc2ccccc2OC)cc1	.	.	-7	.	-8	.
CCOC(=O)c1c(NC(=O)CC2SC(N)=NC2=O)sc2c1CCCC2 (stereo not given)	0.4	0.8	-22	64*	37	18
COc1ccc(-c2noc(CCC(=O)N(C)c3cccc(C)c3)n2)cc1	0.2	0.1	13	83*	17	89*
N#Cc1c(Nc2ccccc2)c(/C=N/NCCO)c[nH]c1=O	.	.	.	.	-1	.
Cc1cc(C)n(C(=O)CSc2nnc(SCC(=O)n3nc(C)cc3C)s2)n1	1.1	1.2	5	-15	-1	-20
Cc1c(Br)c([N+](=O)[O-])nn1CC(=O)NCc1ccco1	.	.	.	.	6	.
Cn1nnnc1SCC(=O)NCCCc1ccccc1	1.2	0.9	6	-15	-5	14
CCn1cc(Br)c(C(=O)N2CCN(c3ccccc3)CC2)n1	2.1*	0.2	2	-112	17	85*
O=C(CSc1nc2ccccc2o1)NCc1ccco1	1	0.3	8	0	4	72*
CN1C(=O)c2cccc(NC(=O)CCc3ccccc3)c2C1=O	0.4	0.3	-13	62*	.	70*
O=C(Oc1ccc2c(c1)OCO2)c1ccc(Br)c(S(=O)(=O)N2CCOCC2)c1	0.7	1.1	4	28	-19	-13
CCn1c(SCC(=O)Nc2ccccc2C(=O)OC)nnc1-c1ccc(N)cc1	0.8	0	8	16	1	98*
SMILES	CYP2C9 activ	CYP2C19 activ	F-actin modifier	CYP2C9 inhib	E-sel TNF inh	CYP2C19 inhib
CCOC(=O)c1c2c(n(C)c1COC)C(=O)C(=O)c1ccc(Br)cc1-2	.	.	0	.	-2	.
COc1cccc(OCCCCCCN2CCOCC2)c1	0.7	0.5	3	29	-1	54*
CS(=O)(=O)Nc1ccccc1C(=O)Nc1ccc2c(c1)OCCO2	0.3	0.9	-4	73*	-15	11
CC(=O)c1ccc(N(C(=O)Cc2c[nH]c3ccccc23)C(C(=O)NC2CCCCC2)c2cccs2)cc1 (stereo not given)	0.4	0.4	-33	58*	-38	65*
COCCN(C(=O)Cc1cccs1)C(C(=O)NCc1ccc(OC)cc1)c1ccccc1 (stereo not given)	0.8	0.9	6	17	-23	14
O=S(=O)(Nc1nc2c(s1)CCCC2)c1ccc(F)cc1	0.7	0.8	7	34	5	15
COc1ccc(C(C)=O)c2c(O)cccc12	0.6	0.1	-2	39	0	87*
O=C(NCc1cccs1)C1CC(c2ccc(Cl)c(Cl)c2)=NO1 (stereo not given)	.	.	.	.	-2	.
COCCCNC(=O)c1cn(CC(C)C)c(=O)c2c1c1ccccc1n2C	0.5	0.8	-17	45	21	23
COc1ccc2nc(SCC(=O)NC3CCCc4ccccc43)[nH]c2c1 (stereo not given)	.	.	.	.	-1	.
CCc1ccc(OCC(=O)NCCOc2ccccc2)cc1	0.5	0.7	0	50*	5	30
O=C(Cn1nc(Cc2cccnc2)c2ccccc2c1=O)N1CCN(C(=O)c2ccco2)CC1	0.5	0.9	.	50	.	8
COc1ccccc1NC(=O)COc1ccc(C(F)(F)F)cc1[N+](=O)[O-]	.	.	-4	.	-22	.
Cn1c(NC(=O)C[n+]2cc(-c3ccccc3)n3c2CCC3)cc(=O)n(C)c1=O	.	.	.	.	3	.
Nc1c(C(=O)c2ccccc2)oc2ccccc12	0.7	0.1	-9	34	10	85*
CCC(C)[C@H](N)c1nnc(SCC(=O)c2ccc(Cl)cc2)o1 (stereo not given in full)	0.3	0	4	71*	1	100*
Cn1c(-c2cccs2)[n+](C)c2ccccc21	.	.	.	.	-16	.
CC(=O)Nc1ccc(C2Nc3ccccc3C(=O)N2C2CCCCC2)cc1 (stereo not given)	0.2	0.5	13	84*	5	47
O=C(NCCc1ccccc1)c1cnc2n(c1=O)CCS2	.	.	.	.	-1	.
Cc1ccccc1-c1nnc(SCC(=O)Nc2ccc(Cl)cc2)n1N	0.3	0.5	.	70*	.	54*
O=C(Nc1ccc(CN2CCOCC2)cc1)c1ccc(-c2ccc(Br)cc2)o1	0.8	0.8	10	23	1	18
CCSc1nnc(CCNC(=O)OC(C)(C)C)o1	0.9	1.1	5	12	5	-11
CC(C)C(c1nnnn1Cc1ccc2c(c1)OCO2)N1CCN(c2ccccc2)CC1 (stereo not given)	0.9	1	-14	9	-25	4
O=C(c1cccs1)N1CCN(CCc2ccccc2)CC1	0.6	0.2	3	43	9	79*
O=C(COc1ccc(Cl)cc1)N1CCN(c2ncccn2)CC1	0.5	0.3	2	54*	8	67*
O=C(N1CCOCC1)N(Cc1cccs1)C1CCCC1	1	1	-6	4	4	4
CC(=O)Nc1nc(CC(=O)c2ccccc2)cs1	1.1	0.3	.	-11	.	65*
Fc1cc(F)c(F)c(SCCc2ccncc2)c1F	0.3	0.2	-1	74*	18	81*
